Test [1] can be described thus: NCI Yeast Anticancer Drug Screen. Data for the rad50 strain (AID 155).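 Note: 0% = growth of vehicle-only cultures of the same strain.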 Particulars: S. cerevisiae rad50 strain growth inhibition, hits give high values. The method in brief:
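Cells are treated with compound, grown, and their growth is then scored against vehicle-only cultures of the same repair-deficient yeast strain.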

Test [2] is described as follows: NCI Yeast Anticancer Drug Screen. Data for the mec2-1 strain (AID 157). The following applies: S. cerevisiae mec2-1 strain, hits give high values. An outline of the steps: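 Using mec2-1 yeast: add compound, measure growth, express inhibition versus vehicle-treated cultures.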
Test [3] can be described thus: NCI Yeast Anticancer Drug Screen. Data for the sgs1 mgt1 strain (AID 161).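 Note: 0% = growth of cultures given vehicle only.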 Particulars: S. cerevisiae sgs1 mgt1 strain, hits give high values. An outline of the steps:
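This yeast growth screen uses a strain with defined DNA-repair lesions; compound-treated growth is compared with vehicle-treated growth.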

Test [4] can be described thus: NCI Yeast Anticancer Drug Screen. Data for the cln2 rad14 strain (AID 165).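 Note: 0% = growth equal to vehicle treated cultures.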 The following applies: S. cerevisiae cln2 rad14 strain, hits give high values. An outline of the steps: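 Yeast strain cln2 rad14, bearing defects in cell cycle control and DNA repair, serves as the test system; values reflect growth inhibition compared with vehicle.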
Test [5] can be described thus: NCI Yeast Anticancer Drug Screen. Data for the bub3 strain (AID 167). Particulars: S. cerevisiae bub3 mutant strain, hits give high values. An outline of the steps: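 Part of a panel of yeast mutants defective in DNA damage repair or cell cycle regulation. Each strain is grown with compound, and inhibition is calculated relative to solvent-treated cultures.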
The nature of test [6]: NCI Yeast Anticancer Drug Screen. Data for the mlh1 rad18 strain (AID 175). Particulars: S. cerevisiae mlh1 rad18 strain growth inhibition, hits give high values. The method in brief: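 Steps: expose repair-defective yeast to compound; measure growth; express inhibition against vehicle-treated controls.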
Where [7] appears, read: at 5.0 µM (retest, dose inferred, filed as 0.5).
[8] abbreviates: at 50.0 µM (retest, dose inferred, filed as 5.0).

This is part of a sample that, as a whole, favours compounds with a hit. Of some 79,000 tested, about 15% had one in any assay. Values without a mark were called inactive. Activity calls are given as the source filed them. Cut-off read from the data, not from the text of the source: active = growth inhibition above about 70%; inactive = the rest.

Our source for the growth inhibition values is PubChem BioAssay (NCI).

Consider `CCOC(=O)C(NC(C)=O)[CH](c1ccc(OC)cc1)[Sn]([c]1ccccc1)([c]1ccccc1)[c]1ccccc1` (stereo not given), for which the growth inhibition in test [1] (setting [7]) was 99% (active); in test [1] (setting [8]), 99% (active); in test [1] (at 50.0 µM), 48.6%; in test [2] (setting [7]), 99% (active); in test [2] (setting [8]), 99% (active); in test [2] (at 50.0 µM), 58.1%. Moreover, the growth inhibition was 99% (active) in test [3] (setting [7]); 99% (active) in test [3] (setting [8]); 48.2% in test [3] (at 50.0 µM); 98% (active) in test [4] (setting [7]); 99% (active) in test [4] (setting [8]); 99% (active) in test [4] (at 50.0 µM). For the same molecule, the growth inhibition in test [5] (setting [7]) is 99% (active); in test [5] (setting [8]), 98% (active); in test [5] (at 50.0 µM), 47.4%; in test [6] (setting [7]), 99% (active); in test [6] (setting [8]) it was 99% (active); in test [6] (at 50.0 µM) it was 85.4% (active).

Regarding `COc1cc(C)c2sc3ccccc3c(=O)c2c1NCCCN(C)C`, the growth inhibition in test [1] (setting [7]) was 1%; in test [1] (setting [8]) it was 51%; in test [1] (at 50.0 µM), 72.3% (active); in test [2] (setting [7]), -4%; in test [2] (setting [8]), -6%; in test [2] (at 50.0 µM) it was 37%. For the same molecule, the growth inhibition in test [3] (setting [7]) was -2%; in test [3] (setting [8]), 58%; in test [3] (at 50.0 µM) it was 70.3% (active); in test [4] (setting [7]), -4%; in test [4] (setting [8]) it was 51%; in test [4] (at 50.0 µM) it was 14.6%. The growth inhibition in test [5] (setting [7]) was 0%; in test [5] (setting [8]), 53%; in test [5] (at 50.0 µM), 27.1%; in test [6] (setting [7]) it was -3%; in test [6] (setting [8]), 54%; in test [6] (at 50.0 µM) it was 95.3% (active).

As for `Cc1cc(NC(=S)SCc2ccc(F)cc2)c([N+](=O)[O-])cc1C`, the growth inhibition in test [1] (setting [7]) is 57%; in test [1] (setting [8]), 98% (active); in test [1] (at 50.0 µM), 98.7% (active); in test [2] (setting [7]) it was 36%; in test [2] (setting [8]), 99% (active); in test [2] (at 50.0 µM) it was 98.8% (active). Also, the growth inhibition is 87% (active) in test [3] (setting [7]); 99% (active) in test [3] (setting [8]); 98.5% (active) in test [3] (at 50.0 µM); 19% in test [4] (setting [7]); 97% (active) in test [4] (setting [8]); 98.8% (active) in test [4] (at 50.0 µM). For the same molecule, the growth inhibition in test [5] (setting [7]) is 48%; in test [5] (setting [8]), 92% (active); in test [5] (at 50.0 µM), 99% (active); in test [6] (setting [7]), 94% (active); in test [6] (setting [8]) it was 98% (active); in test [6] (at 50.0 µM) it was 99.1% (active).

For `CCN(CC)C(=S)N/N=C(\C)c1cccc(C)n1`, the growth inhibition in test [1] (setting [7]) is 84% (active); in test [1] (setting [8]) it was 100% (active); in test [1] (at 50.0 µM), 88.7% (active); in test [2] (setting [7]), 82% (active); in test [2] (setting [8]), 99% (active); in test [2] (at 50.0 µM), 91.7% (active). Further, the growth inhibition was 62% in test [3] (setting [7]); 99% (active) in test [3] (setting [8]); 85.3% (active) in test [3] (at 50.0 µM); 82% (active) in test [4] (setting [7]); 99% (active) in test [4] (setting [8]); 89.4% (active) in test [4] (at 50.0 µM). Moreover, the growth inhibition is 87% (active) in test [5] (setting [7]); 99% (active) in test [5] (setting [8]); 88.9% (active) in test [5] (at 50.0 µM); 81% (active) in test [6] (setting [7]); 99% (active) in test [6] (setting [8]); 85.8% (active) in test [6] (at 50.0 µM).

For `O=C(O)C/C(=C\c1ccco1)C(=O)O`, the growth inhibition in test [1] (setting [7]) is -8%; in test [1] (setting [8]), 9%; in test [1] (at 50.0 µM), 44.9%; in test [2] (setting [7]) it was -4%; in test [2] (setting [8]), -9%; in test [2] (at 50.0 µM), -11.5%. Besides, the growth inhibition is -4% in test [3] (setting [7]); -2% in test [3] (setting [8]); -30.6% in test [3] (at 50.0 µM); -1% in test [4] (setting [7]); -1% in test [4] (setting [8]); 38% in test [4] (at 50.0 µM). The growth inhibition is -8% in test [5] (setting [7]); -13% in test [5] (setting [8]); -27.9% in test [5] (at 50.0 µM); -4% in test [6] (setting [7]); -7% in test [6] (setting [8]); -16.4% in test [6] (at 50.0 µM).

`CCn1c2ccc(N)cc2c2c(N)c(-n3cccc3)ccc21`: the growth inhibition is 1% in test [1] (setting [7]); 61% in test [1] (setting [8]); 94.5% (active) in test [1] (at 50.0 µM); 3% in test [2] (setting [7]); 54% in test [2] (setting [8]); 64.2% in test [2] (at 50.0 µM). Besides, the growth inhibition is -7% in test [3] (setting [7]); 71% (active) in test [3] (setting [8]); 97.5% (active) in test [3] (at 50.0 µM); -6% in test [4] (setting [7]); 50% in test [4] (setting [8]); 61.9% in test [4] (at 50.0 µM). In addition, the growth inhibition in test [5] (setting [7]) was -2%; in test [5] (setting [8]), 86% (active); in test [5] (at 50.0 µM), 87.5% (active); in test [6] (setting [7]), 4%; in test [6] (setting [8]), 57%; in test [6] (at 50.0 µM), 91.5% (active).

On to `CC(Cc1ccccc1)N1C(=O)C=CC1=O` (stereo not given), for which the growth inhibition in test [1] (setting [7]) was 45%; in test [1] (setting [8]) it was 98% (active); in test [1] (at 50.0 µM) it was 91.8% (active); in test [2] (setting [7]), 92% (active); in test [2] (setting [8]) it was 99% (active); in test [2] (at 50.0 µM), 93.5% (active). The growth inhibition in test [3] (setting [7]) is 20%; in test [3] (setting [8]), 50%; in test [3] (at 50.0 µM) it was 93.8% (active); in test [4] (setting [7]), 77% (active); in test [4] (setting [8]), 98% (active); in test [4] (at 50.0 µM), 91.5% (active). In addition, the growth inhibition in test [5] (setting [7]) was 76% (active); in test [5] (setting [8]), 99% (active); in test [5] (at 50.0 µM), 92.2% (active); in test [6] (setting [7]), 47%; in test [6] (setting [8]), 98% (active); in test [6] (at 50.0 µM), 91.8% (active).

Regarding `CC(C)CCCC(O)CNCc1ccccc1` (stereo not given), the growth inhibition in test [1] (setting [7]) was 9%; in test [1] (setting [8]), 27%; in test [1] (at 50.0 µM), -1.95%; in test [2] (setting [7]), 17%; in test [2] (setting [8]) it was 38%; in test [2] (at 50.0 µM), 11.4%. The growth inhibition is 13% in test [3] (setting [7]); -11% in test [3] (setting [8]); 28.2% in test [3] (at 50.0 µM); 13% in test [4] (setting [7]); 36% in test [4] (setting [8]); -18.9% in test [4] (at 50.0 µM). In addition, the growth inhibition was 5% in test [5] (setting [7]); 44% in test [5] (setting [8]); 82% (active) in test [5] (at 50.0 µM); 7% in test [6] (setting [7]); 15% in test [6] (setting [8]); 10.2% in test [6] (at 50.0 µM).

`CCCCCN(CCCCC)CCCNc1ccc(C)c2sc3ccccc3c(=O)c12`: the growth inhibition in test [1] (setting [7]) is 98% (active); in test [1] (setting [8]), 96% (active); in test [1] (at 50.0 µM) it was 98.4% (active); in test [2] (setting [7]) it was 99% (active); in test [2] (setting [8]), 98% (active); in test [2] (at 50.0 µM) it was 99% (active). Moreover, the growth inhibition in test [3] (setting [7]) was 99% (active); in test [3] (setting [8]), 98% (active); in test [3] (at 50.0 µM), 99% (active); in test [4] (setting [7]), 99% (active); in test [4] (setting [8]), 95% (active); in test [4] (at 50.0 µM), 95% (active). In addition, the growth inhibition in test [5] (setting [7]) is 99% (active); in test [5] (setting [8]) it was 96% (active); in test [5] (at 50.0 µM) it was 98% (active); in test [6] (setting [7]), 99% (active); in test [6] (setting [8]) it was 97% (active); in test [6] (at 50.0 µM) it was 97.5% (active).

Consider `C/C(=N/O)c1ccc2c(c1)C(=NO)c1cc(/C(C)=N/O)ccc1-2`, for which the growth inhibition in test [1] (setting [7]) is 19%; in test [1] (setting [8]), 98% (active); in test [1] (at 50.0 µM), 89.9% (active); in test [2] (setting [7]), -10%; in test [2] (setting [8]) it was 99% (active); in test [2] (at 50.0 µM) it was 94.7% (active). Also, the growth inhibition was 10% in test [3] (setting [7]); 99% (active) in test [3] (setting [8]); 94.2% (active) in test [3] (at 50.0 µM); 14% in test [4] (setting [7]); 99% (active) in test [4] (setting [8]); 93.7% (active) in test [4] (at 50.0 µM). Also, the growth inhibition in test [5] (setting [7]) is 21%; in test [5] (setting [8]) it was 98% (active); in test [5] (at 50.0 µM), 93.5% (active); in test [6] (setting [7]), 1%; in test [6] (setting [8]), 98% (active); in test [6] (at 50.0 µM), 91% (active).
